Measured values taken from PubChem BioAssay.
Calls of active or inactive are those of the source.

How the values were obtained:
[1] = binders of probe aFSTL3 on microarray, primary screen, stem cell growth factor project, biochemical, small-molecule microarray, fluorescence 635/667 (AID 1064); conditions: higher = more signal;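 also: measures binding of the biotinylated anti-FSTL3 antibody to printed compounds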
[2] = binders from COS7 lysate, DM2A8 probe, primary screen, torsin A project, cell lysate, small-molecule microarray, fluorescence 635/667 (AID 1065); conditions: higher = more signal, COS7 lysate expressing mutant human TOR1A
[3] = binders of probe aFGF2 on microarray, primary screen, stem cell growth factor project, biochemical, small-molecule microarray, fluorescence 635/667 (AID 1067); conditions: higher = more signal;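 also: measures binding of biotinylated aFGF2 protein to printed compounds on slides; z-score merges feature fluorescence and signal-to-noise across triplicate slides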
[4] = binders of probe aFGF10 on microarray, primary screen, stem cell growth factor project, biochemical, small-molecule microarray, fluorescence 635/667 (AID 1071); conditions: higher = more signal;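 also: score merges 667 nm spot intensity and signal to noise from triplicate slides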
[5] = biological target: Neurogenic locus notch homolog protein 2 (Homo sapiens) (UniProt Q04721); experiment: Notch2 binders on small-molecule microarrays, primary screen, biochemical, small-molecule microarray, 635 nm fluorescence, stem cell growth factors (AID 1073); conditions: Notch2 binding, higher = more signal
[6] = biological target: Pro-neuregulin-1, membrane-bound isoform (Homo sapiens) (UniProt Q02297); experiment: NRG1 binders on small-molecule microarrays, primary screen, psychiatric disease protein project, biochemical, small-molecule microarray, fluorescence 635/667 (AID 1075); conditions: NRG1 binding, 635 nm fluorescence, higher = more signal;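 also: score combines 667 nm spot fluorescence with signal to noise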
Pro-neuregulin-1, membrane-bound isoform (Homo sapiens), sequence (Q02297 whole entry, looked up, the tested form may be a part, canonical isoform): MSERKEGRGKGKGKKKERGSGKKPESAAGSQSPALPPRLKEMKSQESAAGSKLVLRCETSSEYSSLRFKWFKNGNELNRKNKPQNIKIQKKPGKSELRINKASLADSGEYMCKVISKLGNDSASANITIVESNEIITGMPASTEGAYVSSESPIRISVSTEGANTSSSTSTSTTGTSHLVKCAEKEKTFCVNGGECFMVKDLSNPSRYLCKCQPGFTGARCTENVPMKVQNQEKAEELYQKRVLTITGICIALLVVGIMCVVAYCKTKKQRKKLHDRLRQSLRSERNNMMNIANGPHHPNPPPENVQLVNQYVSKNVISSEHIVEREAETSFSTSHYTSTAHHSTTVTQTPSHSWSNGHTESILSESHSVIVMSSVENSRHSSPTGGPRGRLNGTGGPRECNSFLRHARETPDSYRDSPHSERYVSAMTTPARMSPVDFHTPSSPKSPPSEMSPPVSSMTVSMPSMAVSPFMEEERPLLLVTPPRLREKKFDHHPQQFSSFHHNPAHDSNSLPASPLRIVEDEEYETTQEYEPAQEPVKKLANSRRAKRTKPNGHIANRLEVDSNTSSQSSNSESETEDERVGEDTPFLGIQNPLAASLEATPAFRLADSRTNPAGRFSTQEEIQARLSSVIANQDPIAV

[7] = system: Neuregulin-1 EGF-like domain; experiment: binders of neuregulin-1 EGF-like domain, primary screen, biochemical, small-molecule microarray, 635 nm fluorescence (AID 1081); conditions: small-molecule microarray binding, higher = more signal;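 also: binding of the protein to compounds printed on small-molecule microarray slides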
[8] = FRG1 promoter luciferase signal modulators, primary screen, FRG1 inhibition for FSHD, cell-based, C2C12 myotubes, firefly/Renilla luciferase, luminescence (AID 1084); conditions: higher = more signal, called active from +8 up or from −8 down
[9] = binders of probe aFST on microarray, primary screen, stem cell growth factor project, biochemical, small-molecule microarray, fluorescence 635/667 (AID 1086); conditions: higher = more signal;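 also: score merges 667 nm fluorescence with signal-to-noise of each printed compound spot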
[10] = binders of probe aHhip on microarray, primary screen, stem cell growth factor project, biochemical, small-molecule microarray, fluorescence 635/667 (AID 1087); conditions: higher = more signal;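 also: score merges spot fluorescence at 667nm with spot signal to noise ratio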
[11] = system: PRMT1 (protein arginine N-methyltransferase 1); experiment: PRMT1 binders on small-molecule microarrays, primary screen, biochemical, small-molecule microarray, 635 nm fluorescence (AID 1088); conditions: small-molecule microarray binding, higher = more signal;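 also: binding of Prmt1 protein to compounds spotted on small-molecule microarray slides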
[12] = yeast growth modulation, basal conditions, primary screen, YJM789 clinical isolate, OD600, 24 h (AID 1089);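 also: growth of clinical yeast isolate S. cerevisiae YJM 789 seeded 1000 cells per well; test concentration not given here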; conditions: S. cerevisiae YJM789 growth, higher = more signal, called active from +8 up or from −8 down
[13] = fission yeast growth modulation, primary screen, strain 972, OD600, 24 h, no modulator (AID 1090);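 also: basal condition with compound alone and no growth modifier present; test concentration not given here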; conditions: S. pombe 972 growth, higher = more signal, called active from +8 up or from −8 down
[14] = S. cerevisiae growth modulation with rapamycin, primary screen, strain BY4716, OD600, 96 h (AID 1091); conditions: higher = more signal, called active from +8 up or from −8 down; also: test concentration not given here
[15] = biological target: Torsin-1A-interacting protein 2 (Homo sapiens) (UniProt Q8NFQ8); experiment: LULL1 binders on small-molecule microarray, primary screen, cell lysate, human LULL1 lysate, 635/667 nm fluorescence (AID 1092); conditions: hLULL1 lysate binding, 635 nm fluorescence, higher = more signal;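 also: probe is lysate of COS7 cells overexpressing human LULL1; score merges per-feature 667 nm fluorescence with signal-to-noise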
Torsin-1A-interacting protein 2 (Homo sapiens), sequence (Q8NFQ8 whole entry, looked up): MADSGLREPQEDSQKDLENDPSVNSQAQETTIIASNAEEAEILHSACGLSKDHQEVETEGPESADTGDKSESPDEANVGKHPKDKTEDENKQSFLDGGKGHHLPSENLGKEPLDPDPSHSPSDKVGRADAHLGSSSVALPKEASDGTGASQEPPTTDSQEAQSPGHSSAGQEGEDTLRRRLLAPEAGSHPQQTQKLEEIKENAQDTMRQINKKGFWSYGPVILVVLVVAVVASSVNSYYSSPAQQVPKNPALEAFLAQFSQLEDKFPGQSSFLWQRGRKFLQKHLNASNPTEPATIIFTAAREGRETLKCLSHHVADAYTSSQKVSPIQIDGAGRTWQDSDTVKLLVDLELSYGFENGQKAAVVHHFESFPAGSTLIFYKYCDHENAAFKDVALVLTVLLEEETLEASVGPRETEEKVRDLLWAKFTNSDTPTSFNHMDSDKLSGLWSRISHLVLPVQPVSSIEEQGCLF

[16] = E. coli growth modulation, two-sided OD650, primary screen, E. coli filamentation project, strain DRC41, 24 h (AID 1093); conditions: OD650, 24 h, higher = more signal, called active from +8 up or from −8 down;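 also: MC1000 strain lacking acrAB efflux and sulA so SOS filamentation is blocked; test concentration not given here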
[17] = small-molecule microarray binders of probe aLefty2, primary screen, biochemical, biotinylated probe, 635/667 nm fluorescence (AID 1094); conditions: higher = more signal;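 also: score merges spot fluorescence near 667 nm with spot signal-to-noise ratio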
[18] = system: Noggin (protein binding on small-molecule microarray); experiment: Noggin binders on small-molecule microarray, primary screen, biochemical, 635/667 nm fluorescence (AID 1095); conditions: 635 nm fluorescence, higher = more signal;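 also: score merges 667 nm feature fluorescence with signal to noise over triplicate slides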
[19] = biological target: Neurogenic locus notch homolog protein 3 (Homo sapiens) (UniProt Q9UM47); experiment: NOTCH3 binders on small-molecule microarray, primary screen, biochemical, 635/667 nm fluorescence (AID 1096); conditions: NOTCH3 binding, 635 nm fluorescence, higher = more signal
Neurogenic locus notch homolog protein 3 (Homo sapiens), sequence (Q9UM47 whole entry, looked up): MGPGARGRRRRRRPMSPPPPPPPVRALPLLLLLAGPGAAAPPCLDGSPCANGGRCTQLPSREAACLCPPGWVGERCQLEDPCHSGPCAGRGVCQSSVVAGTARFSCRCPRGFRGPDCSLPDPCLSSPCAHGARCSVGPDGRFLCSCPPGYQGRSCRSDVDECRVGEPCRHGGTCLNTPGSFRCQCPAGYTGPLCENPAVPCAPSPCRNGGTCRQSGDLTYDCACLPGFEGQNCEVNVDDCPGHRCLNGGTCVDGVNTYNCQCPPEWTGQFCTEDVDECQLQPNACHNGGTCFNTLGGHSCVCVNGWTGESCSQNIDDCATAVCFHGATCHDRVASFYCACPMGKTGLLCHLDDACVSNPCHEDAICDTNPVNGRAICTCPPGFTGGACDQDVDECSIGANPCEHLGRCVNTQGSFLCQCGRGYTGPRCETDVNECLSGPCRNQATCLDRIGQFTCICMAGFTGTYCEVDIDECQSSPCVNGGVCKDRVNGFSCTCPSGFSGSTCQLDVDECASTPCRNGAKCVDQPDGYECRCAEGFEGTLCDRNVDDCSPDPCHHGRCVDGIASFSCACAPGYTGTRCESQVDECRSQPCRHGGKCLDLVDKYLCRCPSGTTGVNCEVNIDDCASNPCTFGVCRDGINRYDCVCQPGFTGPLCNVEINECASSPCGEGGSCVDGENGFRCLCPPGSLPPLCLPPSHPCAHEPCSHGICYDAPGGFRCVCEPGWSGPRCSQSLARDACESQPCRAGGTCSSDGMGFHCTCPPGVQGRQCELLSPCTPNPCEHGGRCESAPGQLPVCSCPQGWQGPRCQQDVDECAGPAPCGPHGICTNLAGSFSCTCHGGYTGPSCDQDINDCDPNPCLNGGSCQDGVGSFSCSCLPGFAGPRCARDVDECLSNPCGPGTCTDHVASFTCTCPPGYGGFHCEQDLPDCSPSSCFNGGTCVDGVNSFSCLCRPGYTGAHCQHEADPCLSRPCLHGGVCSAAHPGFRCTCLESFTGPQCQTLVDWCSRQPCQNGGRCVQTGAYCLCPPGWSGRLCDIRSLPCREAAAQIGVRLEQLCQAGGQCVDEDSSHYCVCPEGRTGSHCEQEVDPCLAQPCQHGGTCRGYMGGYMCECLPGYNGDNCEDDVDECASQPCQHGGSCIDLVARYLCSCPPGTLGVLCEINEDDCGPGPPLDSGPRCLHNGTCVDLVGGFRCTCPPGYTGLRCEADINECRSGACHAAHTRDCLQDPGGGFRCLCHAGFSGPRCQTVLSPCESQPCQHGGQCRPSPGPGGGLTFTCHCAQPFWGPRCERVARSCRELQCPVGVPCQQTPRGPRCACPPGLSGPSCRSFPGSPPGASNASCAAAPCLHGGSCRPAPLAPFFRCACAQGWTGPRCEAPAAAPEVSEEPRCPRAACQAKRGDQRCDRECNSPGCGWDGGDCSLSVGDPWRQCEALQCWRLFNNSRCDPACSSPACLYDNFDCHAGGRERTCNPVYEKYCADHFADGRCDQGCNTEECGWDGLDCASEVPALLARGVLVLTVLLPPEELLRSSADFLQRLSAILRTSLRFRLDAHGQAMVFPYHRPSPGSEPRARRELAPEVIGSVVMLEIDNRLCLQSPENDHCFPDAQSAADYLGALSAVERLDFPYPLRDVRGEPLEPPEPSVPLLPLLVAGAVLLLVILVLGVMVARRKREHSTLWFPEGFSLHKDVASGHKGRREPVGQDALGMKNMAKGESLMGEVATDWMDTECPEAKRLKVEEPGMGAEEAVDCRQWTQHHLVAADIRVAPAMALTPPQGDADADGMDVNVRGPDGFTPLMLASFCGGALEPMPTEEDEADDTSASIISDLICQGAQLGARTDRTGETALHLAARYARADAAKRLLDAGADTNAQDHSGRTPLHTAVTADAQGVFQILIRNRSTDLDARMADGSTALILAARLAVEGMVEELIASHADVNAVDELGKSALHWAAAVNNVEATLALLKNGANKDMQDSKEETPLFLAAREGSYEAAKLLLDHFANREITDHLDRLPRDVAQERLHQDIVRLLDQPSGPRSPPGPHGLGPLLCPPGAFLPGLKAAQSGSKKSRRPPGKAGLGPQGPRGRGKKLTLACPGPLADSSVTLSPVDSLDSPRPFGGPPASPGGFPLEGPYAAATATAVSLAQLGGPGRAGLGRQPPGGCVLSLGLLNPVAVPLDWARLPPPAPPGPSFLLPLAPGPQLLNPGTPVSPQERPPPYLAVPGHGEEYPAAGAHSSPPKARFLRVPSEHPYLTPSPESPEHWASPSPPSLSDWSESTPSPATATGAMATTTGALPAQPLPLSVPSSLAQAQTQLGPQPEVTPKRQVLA

[20] = small-molecule microarray binders of probe aEGFR, primary screen, biochemical, biotinylated probe, 635/667 nm fluorescence (AID 1097); conditions: higher = more signal;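 also: probe is a biotinylated anti-EGFR antibody binding compounds printed on slides; score combines fluorescence near 667 nm and signal to noise of each spot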

Compound | composite z-score [1] | composite z-score [2] | composite z-score [3] | composite z-score [4] | composite z-score [5] | composite z-score [6] | composite z-score [7] | z-score [8] | composite z-score [9] | composite z-score [10] | composite z-score [11] | z-score [12] | z-score [13] | z-score [14] | composite z-score [15] | z-score [16] | composite z-score [17] | composite z-score [18] | composite z-score [19] | composite z-score [20]
CC(C)CON=C1C[C@@H](O)[C@@H](O)[C@@H]2[C@@H]3C(=O)N(C[C@@H]4CCCO4)C(=O)[C@@H]3CC[C@H]12 | -0.549 | 0.254 | -0.116 | 0.421 | 0.595 | -0.0414 | 0.59 | -0.267 (inactive) | -0.179 | -0.406 | 0.976 | -1.04 (inactive) | 0.042 (inactive) | -0.435 (inactive) | 1.39 | 0.134 (inactive) | -0.234 | 0.468 | 0.668 | -0.0191
O=C1[C@H]2[C@H]3[C@H](O)[C@H](O)CC(=NOCc4ccccc4)[C@H]3CC[C@H]2C(=O)N1C[C@@H]1CCCO1 | -0.493 | -0.259 | -0.133 | 0.717 | 0.564 | 0.512 | 0.792 | -0.187 (inactive) | 0.14 | -0.123 | -0.107 | -0.139 (inactive) | 0.531 (inactive) | -0.351 (inactive) | 0.78 | 0.0096 (inactive) | -0.238 | 0.322 | 0.48 | -0.123
COC(=O)[C@H](C)NC(=O)CCC1CC(OC(=O)NCCc2ccc(F)cc2)CC2(CCCC(COC(=O)NCC(c3ccccc3)c3ccccc3)O2)O1 (stereo not given in full) | -0.342 | -0.266 | -0.124 | 0.462 | 1.29 | 0.846 | 1.2 | 1.38 (inactive) | 0.107 | -0.247 | 0.915 | 0.304 (inactive) | 0.917 (inactive) | 1.56 (inactive) | 1.88 | 0.115 (inactive) | -0.175 | 0.409 | 0.897 | -0.094
CCOC(=O)[C@H](Cc1ccccc1)NC(=O)CCC1CC(OC(=O)NCc2ccc3c(c2)OCO3)CC2(CCCC(COC(=O)NCc3cccc(C(F)(F)F)c3)O2)O1 (stereo not given in full) | -0.353 | 0.226 | -0.0985 | 0.0907 | 0.981 | 0.0527 | 0.481 | -0.0878 (inactive) | 0.348 | -0.0645 | 1.35 | -0.594 (inactive) | 0.926 (inactive) | 0.287 (inactive) | 0.735 | -1.29 (inactive) | -0.0383 | 0.606 | 1.11 | 0.0293
COC(=O)[C@H](C)NC(=O)CCC1CC(OC(=O)NCc2ccc3c(c2)OCO3)CC2(CCCC(COC(=O)NCCOc3ccccc3)O2)O1 (stereo not given in full) | -0.426 | 0.898 | -0.122 | 0.325 | 1.06 | 0.689 | 1.04 | -0.503 (inactive) | 0.91 | -0.479 | 1.55 | -1.31 (inactive) | 0.26 (inactive) | 0.303 (inactive) | 1.57 | -1.16 (inactive) | -0.147 | 0.737 | 1.07 | -0.165
CCCCCN1CC=CC23O[C@@H]4C=CCOC(=O)[C@@H]4[C@H]2C(=O)N(CCCCCCO)[C@@H]3C1=O (stereo not given in full) | 0.729 | -0.859 | -0.133 | -0.237 | -1.14 | 2.35 | 0.975 | 0.428 (inactive) | -0.823 | -0.429 | -0.0856 | -0.44 (inactive) | -0.183 (inactive) | -0.291 (inactive) | 0.865 | 0.0293 (inactive) | -0.0436 | -1.38 | -0.973 | -0.254
CC(CCN1CCc2nc(-c3ccccc3)c(-c3ccccc3)cc2C1)=NO[C@H](C)c1cn([C@@H]2COC[C@H]2O)nn1 | -0.388 | 1.4 | -0.0867 | 0.259 | 0.295 | 0.646 | 1.03 | -0.203 (inactive) | 0.133 | -0.0237 | 1.49 | -0.0653 (inactive) | -1.35 (inactive) | -4.33 (inactive) | 2.03 | 0.364 (inactive) | 0.0218 | 0.224 | 0.299 | -0.137
C#CCCCON=C1C[C@@H](O)[C@@H](O)[C@@H]2[C@@H]3C(=O)N([C@@H](C)c4ccccc4)C(=O)[C@@H]3CC[C@H]12 | -0.196 | -0.0639 | -0.127 | 0.342 | 0.76 | 0.233 | 0.755 | 0.548 (inactive) | 0.342 | -0.0994 | 0.37 | 0.45 (inactive) | 0.347 (inactive) | -0.418 (inactive) | 0.773 | 0.229 (inactive) | 0.0008 | 0.573 | 0.999 | 0.207
CCc1cccc(NC(=O)O[C@H]2[C@H](OC(=O)Nc3ccc4c(c3)OCO4)[C@@H](OC(=O)Nc3ccc4c(c3)OCO4)[C@@H](OC)O[C@@H]2CO)c1 | -0.263 | 1.45 | 0.225 | 1 | 1.49 | -0.396 | 1.25 | 8.02 (active) | 0.507 | -0.15 | 1.54 | 1.41 (inactive) | 1.5 (inactive) | -2.13 (inactive) | 3.59 | 1.47 (inactive) | 0.166 | 1.22 | 1.08 | -0.0488
COc1ccc(COC(=O)NN=C2C[C@@H](O)[C@@H](O)[C@@H]3[C@@H]4C(=O)N(Cc5ccc6c(c5)OCO6)C(=O)[C@@H]4CC[C@@H]23)cc1 | 1.58 | 0.43 | 0.0203 | -0.0669 | -0.732 | -0.424 | 0.146 | -0.918 (inactive) | 1.18 | 0.0722 | -0.291 | -1.65 (inactive) | -0.654 (inactive) | -0.731 (inactive) | 0.529 | -0.486 (inactive) | 0.63 | -0.666 | -0.303 | -0.187
